Results filed as inconclusive are left out. Activity calls are given as the source filed them. The call rests on the fitted dose curve; in most records, active means well fitted curve in either direction with a large enough effect (not every such curve was filed as active); inconclusive means small, poorly fitted or top-dose-only effect, or another doubt; inactive means flat fitted curve, though single readings scatter.
Each compound was assayed against Mitogen-activated protein kinase 10 (Mus musculus) (UniProt Q61831) (assay: JNK3 AlphaScreen Assay (AID 530;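 further: kinase came from lysate of stimulated human HepG2 cells; signal reports phosphorylation of biotinylated GST-cJun 1-79 at Ser73 with 10 µM ATP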)). Settings: JNK3 lysate, c-Jun phosphorylation; series mostly up to 57.1 µM; activity change, negative = inhibition: at the top concentration.
How it was run: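 Kinase buffer: 20 mM Tris-HCl pH 7.6, 10 mM MgCl2, 1 mM DTT, 0.1 mM Na3VO4, 0.01% Tween-20; ATP 10 uM. Substrate biotin-GST-cJun(1-79), enzyme from activated HepG2 lysates. Detection by Ser73 phospho-antibody AlphaScreen.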
On the % scale 0 is the no-effect control and ±100 the full control effect.

Activity change, negative = inhibition, inactive:
C[C@@H](C(=O)N[C@@H](CO)Cc1ccccc1)[C@H]1C[C@]1(C)[C@H](NC(=O)OCc1ccccc1)c1ccccc1 0.866%, COC(=O)[C@@]1(Cc2ccc(OC)cc2)[C@H]2c3cc(C(=O)N(C)C)n(Cc4cccc5ccccc45)c3C[C@H]2CN1C(=O)c1ccccc1 -26.8%, COC(=O)[C@@]1(Cc2ccc(OC)cc2)[C@H]2c3cc(C(=O)N(C)C)n(Cc4cc(F)c(F)c(F)c4)c3C[C@H]2CN1C(=O)c1ccccc1 -27.1%, Cc1cc(CNC(=O)[C@H](C)[C@@H]2C[C@@]2(C)[C@@H](NC(=O)OCc2ccccc2)c2ccccc2)nn1C 2.17%, COC(=O)[C@@]1(Cc2ccccc2)[C@H]2c3cc(C(=O)N4CCCC4)n(Cc4ccccc4)c3C[C@H]2CN1C(=O)c1ccccc1 -23.6%, CC(=O)OCC1C2CC[C@H]3C(OCc4ccc(F)cc4C(F)(F)F)OC[C@]4(C)[C@H]3C2=C(CN4C(=O)OC(C)(C)C)[C@H](C)C1COC(C)=O (stereo not given in full) -2.06%, COC(=O)[C@@]1(Cc2ccc(F)cc2)[C@H]2c3cc(C(=O)N(C)C)n(CCc4ccc(OC)c(Br)c4)c3C[C@H]2CN1C(=O)c1ccccc1 -7.79%, C[C@@H](C(=O)NCc1ccccc1)[C@H]1C[C@]1(C)[C@H](NC(=O)OCc1ccccc1)c1ccccc1 13%, COC(=O)[C@@]1(Cc2ccc(OC)cc2)[C@H]2c3cc(C(=O)N4CCCC4)n(CCF)c3C[C@H]2CN1C(=O)c1ccccc1 -25.4%, CCc1c2c(nc3ccc(OC)cc13)OC(C)C2 (stereo not given) -11.3%, COC(=O)C1(CC(C)C)C=C2C(=C(C)C(=O)C2C)CN1 (stereo not given) 2.04%, Cc1ccc(CNC(=O)[C@H](C)[C@H]2C[C@]2(C)[C@H](NC(=O)OCc2ccccc2)c2ccccc2)c(F)c1F 15.4%, COC(=O)[C@@]1(Cc2ccc(OC)cc2)[C@H]2c3cc(C(=O)N4CCCC4)n(C[C@H](O)CO)c3C[C@H]2CN1C(=O)c1ccccc1 -6.22%, CS(=O)(=O)c1ccc(CNC(=O)[C@@H]2C[C@H]2[C@@H](NP(=O)(c2ccccc2)c2ccccc2)c2ccccc2)cc1 -6.13%, COC(=O)[C@@]1(Cc2ccccc2)[C@H]2c3cc(C(=O)N(C)C)n(Cc4ccc(O)c(OC)c4)c3C[C@H]2CN1C(=O)c1ccccc1 -14.7%, COC(=O)[C@H]1C[C@@H]1[C@H](NC(C)=O)c1ccccc1 1.54%, COC(=O)[C@@]1(Cc2ccc(OC)cc2)[C@H]2c3cc(C(=O)N(C)C)n(CCSCCO)c3C[C@H]2CN1C(=O)c1ccccc1 -11.5%, COC(=O)[C@@]1(Cc2ccc(OC)cc2)[C@H]2c3cc(C(=O)N4CCCC4)n(Cc4ccc(S(C)(=O)=O)cc4)c3C[C@H]2CN1C(=O)c1ccccc1 -12.8%, COC(=O)[C@@]1(Cc2ccc(OC)cc2)[C@H]2c3cc(C(=O)N(C)C)n(C)c3C[C@H]2CN1C(=O)c1ccccc1 -26%, COC(=O)Cn1c(C(=O)N(C)C)cc2c1C[C@H]1CN(C(=O)c3ccccc3)[C@@](Cc3ccc(F)cc3)(C(=O)OC)[C@@H]21 -10.4%, COC(=O)[C@@]1(Cc2ccccc2)[C@H]2c3cc(C(=O)N(C)C)n(Cc4cc(F)c(F)c(F)c4)c3C[C@H]2CN1C(=O)c1ccccc1 -16.4%, COC(=O)[C@H]1C[C@@H]1[C@H](N)c1ccccc1 3.56%, COc1ccc(CNC(=O)[C@H]2C[C@@H]2[C@H](NP(=O)(c2ccccc2)c2ccccc2)c2ccccc2)cc1OC -9.2%, COC(=O)[C@@]1(Cc2ccc(OC)cc2)[C@H]2c3cc(C(=O)N4CCCC4)n(CCc4ccc(O)c(O)c4)c3C[C@H]2CN1C(=O)c1ccccc1 -12.8%, CCc1c2c(nc3ccccc13)OC(C)C2 (stereo not given) -0.377%, COC(=O)[C@@]1(Cc2ccc(OC)cc2)[C@H]2c3cc(C(=O)N(C)C)n(CCc4ccc(OC)c(Br)c4)c3C[C@H]2CN1C(=O)c1ccccc1 -24.9%, C/C(=C\C1CCCCC1)C(NC(=O)c1cccnc1)c1ccc(-c2ccccc2)cc1 (stereo not given) -3.85%, C[C@@H](C(=O)N[C@@H](CO)Cc1ccccc1)[C@@H]1C[C@@]1(C)[C@@H](NC(=O)OCc1ccccc1)c1ccccc1 -2.1%, O=C(NCc1cccc2ccccc12)[C@H]1C[C@@H]1[C@H](NP(=O)(c1ccccc1)c1ccccc1)c1ccccc1 -10.5%, C[C@@H](C(=O)NCC1CC1)[C@@H]1C[C@@]1(C)[C@@H](NC(=O)OCc1ccccc1)c1ccccc1 -1.26%, COC(=O)[C@@]1(Cc2ccc(F)cc2)[C@H]2c3cc(C(=O)N(C)C)n(CCN4CCOCC4)c3C[C@H]2CN1C(=O)c1ccccc1 -5.44%, COC(=O)[C@@]1(Cc2ccc(F)cc2)[C@H]2c3cc(C(=O)N4CCCC4)n(CCSCCO)c3C[C@H]2CN1C(=O)c1ccccc1 -15%, COC(=O)[C@@]1(Cc2ccc(F)cc2)[C@H]2c3cc(C(=O)N4CCCC4)n(CCc4c[nH]c5cc(F)ccc45)c3C[C@H]2CN1C(=O)c1ccccc1 -19.6%, Cc1c2c(nc3ccccc13)OCC2 -0.775%, COC(=O)[C@@]1(Cc2ccc(OC)cc2)[C@H]2c3cc(C(=O)N(C)C)n(Cc4ccc(OC)c(OC)c4)c3C[C@H]2CN1C(=O)c1ccccc1 -21.3%, C[C@@H](C(=O)NCc1ccc(C(F)(F)F)nc1)[C@H]1C[C@]1(C)[C@H](NC(=O)OCc1ccccc1)c1ccccc1 3.43%, COC(=O)[C@@]1(Cc2ccc(OC)cc2)[C@H]2c3cc(C(=O)N(C)C)n(Cc4nc5ccccc5[nH]4)c3C[C@H]2CN1C(=O)c1ccccc1 -23.7%, COC(=O)[C@@]1(Cc2ccc(OC)cc2)[C@H]2c3cc(C(=O)N(C)C)n(Cc4ccc(C(F)(F)F)nc4)c3C[C@H]2CN1C(=O)c1ccccc1 -17.6%, COC(=O)[C@@]1(Cc2ccc(OC)cc2)[C@H]2c3cc(C(=O)N(C)C)n(Cc4ccc(O)c(OC)c4)c3C[C@H]2CN1C(=O)c1ccccc1 -17.6%

outcome, inactive:
COC(=O)[C@@]1(Cc2ccc(OC)cc2)[C@H]2c3cc(C(=O)N(C)C)n(Cc4c(CO)[nH]cc(C)c4=O)c3C[C@H]2CN1C(=O)c1ccccc1
